Assay results as given in PubChem BioAssay (NCATS).
Records with an inconclusive call do not appear. The source made the active and inactive calls. The call rests on the fitted dose curve; in most records, active means well fitted curve in the direction sought with a large enough effect; inconclusive means small, poorly fitted or top-dose-only effect, or another doubt; inactive means no such curve, though single readings can be large; an effect the other way counts as inactive or inconclusive.

Tests used:
[1] = tested on: NIH3T3; assay: qHTS assay to identify novel small-molecules to repurpose for Merkel cell carcinoma treatment (AID 1296009); details: MCC and control cell lines, CellTiter-Glo viability, 72 h; at 44.8 µM (top of the series) unless noted; further: nearly all actives have a fitted effect of over 60% in size
Outline: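 Luminescence from CellTiter-Glo, read 10 min after addition at room temperature, reported viability following a 72 hr, 37 degree celsius treatment with NPC or MIPE compounds in titration; values normalized to plate controls.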

[2] = tested on: C33A; assay: Primary qHTS to identify gynecologic anti-cancer compounds using libraries of approved drugs and bioactive compounds (AID 1345084); details: Gynecologic cancer cell panel viability, ATPlite luminescence, 48 h; series mostly up to 57.5 µM; further: on the % scale 0 is the no-effect control and ±100 the full control effect; nearly all actives have a fitted effect of over 55% in size
Outline: (§1)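 ATP-based viability (ATPlite), 1,000 cells/well, 16 h pre-incubation, 48 h compound at 37 C, 5% CO2, 15 min RT before read.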

[3] = tested on: CAOV3; assay: as above; details: Gynecologic cancer cell panel viability, ATPlite luminescence, 48 h; series mostly up to 57.5 µM
Outline: as §1

[4] = tested on: CASKI; assay: as above; details: Gynecologic cancer cell panel viability, ATPlite luminescence, 48 h; series mostly up to 57.5 µM
Outline: as §1

[5] = tested on: Es-2; assay: as above; details: Gynecologic cancer cell panel viability, ATPlite luminescence, 48 h; series mostly up to 57.5 µM
Outline: as §1

[6] = tested on: HeLa; assay: as above; details: Gynecologic cancer cell panel viability, ATPlite luminescence, 48 h; series mostly up to 57.5 µM
Outline: as §1

[7] = tested on: Hek293T; assay: as above; details: Gynecologic cancer cell panel viability, ATPlite luminescence, 48 h, control line for the selectivity index; series mostly up to 57.5 µM
Outline: as §1

[8] = tested on: JEG-3; assay: as above; details: Gynecologic cancer cell panel viability, ATPlite luminescence, 48 h; series mostly up to 57.5 µM
Outline: as §1

C=C[C@H]1[C@H](O[C@@H]2O[C@H](CO[C@@H]3OC[C@](O)(CO)[C@H]3O)[C@@H](O)[C@H](O)[C@H]2O)OC=C2C(=O)OCC[C@H]21
inactive: outcome [1] inactive [at 17.4 µM] | Potency [2] | Potency [3] | Potency [4] | Potency [5] | Potency [6] | Potency [7] | Potency [8]

CC(C)(O)c1ccc2c(c1)C(O)CC1C(C)(C(=O)O)CCCC21C (stereo not given)
inactive: outcome [1] | Potency [2] | Potency [3] | Potency [4] | Potency [5] | Potency [6] | Potency [7] | Potency [8]

CC(=O)O[C@@H]1C[C@]2(C)[C@@]3(CCC4[C@@]5(C)CC[C@H](O[C@@H]6O[C@H](C(=O)O)[C@@H](O)[C@H](O[C@@H]7O[C@H](CO)[C@H](O)[C@H](O)[C@H]7O[C@@H]7O[C@@H](C)[C@H](O)[C@@H](O)[C@H]7O[C@@H]7OC[C@](O)(CO)[C@H]7O)[C@H]6O[C@@H]6O[C@H](CO)[C@H](O)[C@H](O)[C@H]6O)C(C)(C)C5CC[C@]42C)O[C@@H](O)[C@]12C3CC(C)(C)[C@@H](OC(=O)/C=C/c1ccc(O)c(O)c1)[C@@H]2OC(=O)/C=C/c1ccccc1 (stereo not given in full)
inactive: outcome [1] inactive [at 9.27 µM] | activity change, negative = cytotoxicity [2] 8.85% [at 6.55 µM] | activity change, negative = cytotoxicity [3] 0.993% [at 6.55 µM] | activity change, negative = cytotoxicity [4] 8% [at 6.55 µM] | activity change, negative = cytotoxicity [5] -3.99% [at 6.55 µM] | activity change, negative = cytotoxicity [6] 2.04% [at 6.55 µM] | activity change, negative = cytotoxicity [7] 0.066% [at 6.55 µM] | activity change, negative = cytotoxicity [8] -2.17% [at 6.55 µM]

CC1OC(O[C@H]2[C@@H](O)C[C@@]3(C)C([C@H](O)C[C@]4(C)C3CC=C3C5CC(C)(C)CC[C@]5(C(=O)OC5OC(CO)C(O)C(O)C5OC5OCC(OC6OCC(OC7OCC(O)C(O)C7O)C(O)C6O)C(OC6OCC(O)(CO)C6O)C5O)CC[C@]34C)[C@]2(C)CO)C(O)C(O)C1O (stereo not given in full)
inactive: outcome [1] inactive [at 9.27 µM] | activity change, negative = cytotoxicity [2] 4.56% [at 6.55 µM] | activity change, negative = cytotoxicity [3] -2.76% [at 6.55 µM] | activity change, negative = cytotoxicity [4] 1.71% [at 6.55 µM] | activity change, negative = cytotoxicity [5] -1.65% [at 6.55 µM] | activity change, negative = cytotoxicity [6] 2.57% [at 6.55 µM] | activity change, negative = cytotoxicity [7] -2% [at 6.55 µM] | activity change, negative = cytotoxicity [8] -1.46% [at 6.55 µM]

C=Cc1cc(O)cc2nc(-c3ccc(O)c(F)c3)oc12
inactive: outcome [1] | Potency [2] | Potency [3] | Potency [4] | Potency [5] | Potency [6] | Potency [7] | Potency [8]

COc1cc2c(cc1O)C1(Cc3ccc4c(c3C1=O)OCO4)N(C)CC2 (stereo not given)
inactive: outcome [1] | Potency [2] | Potency [3] | Potency [4] | Potency [5] | Potency [6] | Potency [7] | Potency [8]

CC(=O)NC(CCC(=O)O)C(=O)NCCc1ccc(O)cc1 (stereo not given)
inactive: outcome [1] | Potency [2] | Potency [3] | Potency [4] | Potency [5] | Potency [6] | Potency [7] | Potency [8]

COc1cc(CC(COC2OC(CO)C(O)C(O)C2O)c2cc(/C=C/CO)cc(OC)c2O)ccc1O (stereo not given)
inactive: outcome [1] inactive [at 17.4 µM] | Potency [2] | Potency [3] | Potency [4] | Potency [5] | Potency [6] | Potency [7] | Potency [8]

CC(=O)c1c(C)cc(O)cc1O[C@@H]1O[C@H](CO)[C@@H](O)[C@H](O)[C@H]1O
inactive: outcome [1] | Potency [2] | Potency [3] | Potency [4] | Potency [5] | Potency [6] | Potency [7] | Potency [8]

COc1cc([C@H]2OC[C@@H]3[C@@H](c4ccc(O[C@@H]5O[C@H](CO)[C@@H](O)[C@H](O)[C@H]5O)c(OC)c4)OC[C@]23O)ccc1O
inactive: outcome [1] inactive [at 17.4 µM] | Potency [2] | Potency [3] | Potency [4] | Potency [5] | Potency [6] | Potency [7] | Potency [8]

C/C(=C\CCC(C(=O)O)C1CCC2(C)C3=C(CCC12C)C1(C)CCC(=O)C(C)(C)C1CC3)C(=O)O (stereo not given)
inactive: outcome [1] inactive [at 17.4 µM] | Potency [2] | Potency [3] | Potency [4] | Potency [5] | Potency [6] | Potency [7] | Potency [8]

O=C(/C=C/c1ccc(O)cc1)OC[C@H]1O[C@@H](OC(=O)/C=C/c2ccccc2)[C@H](O)[C@@H](O)[C@@H]1O
inactive: outcome [1] inactive [at 17.4 µM] | Potency [2] | Potency [3] | Potency [4] | Potency [5] | Potency [6] | Potency [7] | Potency [8]

NC1CCC(N[C@@H]2C[C@H]2c2ccccc2)CC1 (stereo not given in full)
inactive: outcome [1] | Potency [2] | Potency [3] | Potency [4] | Potency [5] | Potency [6] | Potency [7] | Potency [8]

CC[C@H](/C=C/[C@@H](C)[C@H]1CC[C@H]2[C@@H]3CC=C4C[C@@H](O)CC[C@]4(C)[C@H]3CC[C@]12C)C(C)C
inactive: outcome [1] inactive [at 4.96 µM] | activity change, negative = cytotoxicity [2] 8.42% [at 6.55 µM] | activity change, negative = cytotoxicity [3] 7.88% [at 6.55 µM] | activity change, negative = cytotoxicity [4] 17.1% [at 6.55 µM] | activity change, negative = cytotoxicity [5] 0.911% [at 6.55 µM] | activity change, negative = cytotoxicity [6] -1.7% [at 6.55 µM] | activity change, negative = cytotoxicity [7] 4.66% [at 6.55 µM] | activity change, negative = cytotoxicity [8] 3.22% [at 6.55 µM]

COc1cc(C(C)=O)ccc1O[C@@H]1O[C@H](CO[C@@H]2O[C@@H](C)[C@H](O)[C@@H](O)[C@H]2O)[C@@H](O)[C@H](O)[C@H]1O
inactive: outcome [1] inactive [at 17.4 µM] | Potency [2] | Potency [3] | Potency [4] | Potency [5] | Potency [6] | Potency [7] | Potency [8]
